The list is not random: actives were taken first. Their share in the collection is about 4.6%.
SKKanGAS inh = S. pyogenes SKKanGAS growth inhibitors in kanamycin, primary screen, streptokinase expression inhibitor project, SKKanGAS strain, BacTiter-Glo luminescence | 6 h | actives 1.3% (n = 300,000) | inhibition, % at 7.5 µM;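 active = mean replicate score, as percent of positive control median, at least 50; inconclusive = mean below 50 but one replicate at or above 50; inactive = mean and every replicate below 50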;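 note: strain carries kanamycin resistance gene driven by streptokinase promoter and grows in 40 µg/ml kanamycin; loss of luminescence reflects streptokinase promoter inhibition or plain growth inhibition; 0% = median of DMSO wells and 100% = positive control at its reference dose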
tim10-1 inh = growth inhibitors of tim10-1 mutant yeast, primary screen, luminescence, uHTS; S. cerevisiae tim10-1 ts strain growth, BacTiter-Glo, 24 h; inhibition, % at 20 µM; actives 2.2% (n = 330,000); AID 463190, 2010;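 active = inhibition of at least 40%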;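 note: mutant grown at 25 °C; 0% = DMSO wells with yeast and 100% = wells holding no yeast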
tim23-1 inh = growth inhibitors of tim23-1 mutant yeast, primary screen, luminescence, uHTS; S. cerevisiae tim23-1 growth, BacTiter-Glo luminescence, 24 h; inhibition, % at 20 µM; actives 1.3% (n = 330,000);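 active = growth inhibition of the mutant yeast at or above 50%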;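 note: temperature-sensitive mutant grown at 25 °C; plate controls were DMSO-treated mutant yeast for no effect and medium wells lacking yeast for full effect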
NLRP3 yeast inh = NALP3 inflammasome inhibitors in reconstituted yeast, primary screen, luminescence, uHTS. AID 2825, 2010. actives 0.39% (n = 330,000). inhibition, % at 10 µM. Yeast reconstituted NLRP3/ASC/caspase-1, beta-gal luminescence, 24 h;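 active = inhibition of 50% or more; inactive = inhibition below 50%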;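 note: plate controls were induced DMSO wells for no effect and uninduced yeast grown without galactose for full effect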
TIM10 inh = growth inhibitors of isogenic TIM10 control yeast, primary screen, counter-screen for tim10-1 yeast inhibitor project, luminescence, uHTS | S. cerevisiae TIM10 strain growth, BacTiter-Glo luminescence, 24 h | inhibition, % at 10 µM | actives 1.4% (n = 330,000) | AID 463195, 2010;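 active = inhibition of 40% or more at the single tested concentration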;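 note: wild-type TIM10 isogenic control strain grown at permissive 25 °C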
tim10-1 confirm = growth inhibitors of tim10-1 mutant yeast, confirmation, single concentration, luminescence, S. cerevisiae | inhibition, % at 20 µM | S. cerevisiae tim10-1 ts strain growth, BacTiter-Glo, 24 h | actives 56% (n = 7,400) | shares compounds with tim10-1 inh;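 active = inhibition of yeast growth at or above a set limit in either of two repeat tests at 20 µM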;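 note: tim10-1 mutant grown at permissive 25 °C to find synthetic lethal compounds; 0% = DMSO yeast wells and 100% = medium wells without yeast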
tim10 confirm = growth inhibitors of wild-type TIM10 yeast, confirmation, counter-screen for tim10-1 synthetic lethality project, single concentration, luminescence, S. cerevisiae. shares compounds with TIM10 inh. S. cerevisiae tim10 strain growth, BacTiter-Glo luminescence, 24 h. inhibition, % at 10 µM. actives 63% (n = 4,600);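 active = inhibition of yeast growth at or above a set limit in either of two replicates at 10 µM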;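 note: this counterscreen used the strain with wild-type TIM10; 0% = yeast with DMSO and 100% = medium wells lacking yeast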
tim23-1 confirm = tim23-1 mutant yeast growth inhibitors, confirmation, luminescence, single concentration | shares compounds with tim23-1 inh | S. cerevisiae tim23-1 growth, BacTiter-Glo luminescence, 24 h | inhibition, % at 20 µM | actives 83% (n = 4,400);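 active = inhibition above about 39% in either of two replicate wells at 20 µM, limit read from the data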;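 note: temperature-sensitive tim23-1 mutant grown at 25 °C; 0% = DMSO wells with yeast and 100% = medium wells without yeast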
The depositor's hits bear a star; ? = inconclusive; · = no result given.

SMILES	SKKanGAS inh	tim10-1 inh	tim23-1 inh	NLRP3 yeast inh	TIM10 inh	tim10-1 confirm	tim10 confirm	tim23-1 confirm
CC1=C(C#N)c2nc(N)c(C#N)c(C)c2/C1=C\c1ccc(C)cc1	70.6*	73.3*	55.9*	21.5	82.2*	89.9*	1.0	68.3*
COc1ccc(N=C2S/C(=C\c3ccc(OCC(=O)O)cc3)C(=O)N2CCc2c[nH]c3ccccc23)cc1	16.8	25.2	19.5	21.7	2.3	·	·	·
Cc1cc2n(n1)C(c1c[nH]c3ccccc13)Nc1ccccc1-2 (centres undefined)	62.9*	60.2*	70.5*	19.2	40.1*	33.6*	33.2*	-23.1
COc1ccc(C2/C=C\CN(C(=O)Nc3ccc(C(F)(F)F)cc3)CC(=O)N2Cc2ccc(F)cc2)cc1 (centres undefined)	44.5	49.5*	53.4*	19.7	47.3*	38.4*	27.0	47.8*
CC(=O)Oc1ccc(C(=O)Nc2cc(C)on2)cc1	1.8	22.7	23.9	8.1	7.3	·	·	·
Cc1[nH]c2ccccc2c1N=Nc1ccc(F)cc1	-2.1	62.7*	70.2*	14.0	29.8	29.5	·	-87.8
COc1ccc(-c2nc(CS(=O)CC(=O)NC3CCCc4ccccc43)c(C)o2)cc1OC (centres undefined)	1.8	14.7	16.2	9.8	15.3	·	·	·
COc1ccccc1-c1cc(C(=O)N/N=C/c2ccc(C)s2)c2ccccc2n1	14.6	41.9*	61.2*	11.3	27.5	29.2	·	65.0*
O=C(Cc1c(F)cccc1Cl)c1ccc(O)cc1O	-10.7	47.9*	67.2*	39.0	56.5*	60.0*	57.8*	68.2*
CCCCN(CC)S(=O)(=O)c1ccc(C(=O)Nc2nnc(COC)o2)cc1	12.4	8.1	3.8	12.5	-15.2	·	·	·
COc1ccc2c(c1)N(C(=O)CN1C(=O)C3CCCCC3C1=O)C(C)(C)C=C2C (centres undefined)	1.9	51.1*	52.7*	3.7	32.7	46.4*	·	52.4*
O=C(NC(CO)(CO)CO)[C@@H]1CCCN1S(=O)(=O)c1cccc2cccnc12	·	-14.0	-13.0	15.8	-7.3	·	·	·
Cc1cccc(NC(=S)NC(C)C(c2ccccc2)N2CCN(C)CC2)c1C (centres undefined)	1.7	9.3	8.2	2.2	-36.9	·	·	·
O=C(O)/C(=C\c1ccccc1OC(F)F)Sc1nnc(-c2ccc(F)cc2)o1	6.8	71.0*	70.3*	-22.0	58.8*	75.1*	68.5*	70.8*
O=C(Nc1ccc(N2CCN(C(=O)c3cccs3)CC2)cc1)c1ccc([N+](=O)[O-])o1	39.7	71.7*	71.2*	14.9	71.6*	74.4*	77.2*	85.0*
CCOc1ccc(/C=N/NC(=O)c2[nH]ncc2Br)c(O)c1	-8.1	52.3*	78.0*	30.9	59.1*	30.1*	37.2*	78.3*
O=C(CSCC(=O)N1CCN(c2ccccc2)CC1)Nc1nc(-c2ccc(Cl)s2)cs1	20.6	6.7	9.0	25.8	6.9	·	·	·
CCC(=O)Nc1ccccc1C(=O)C(=O)Nc1ccccc1	5.5	23.0	10.1	11.3	-2.2	·	·	·
CCOC(=O)C1Cn2c(nc3c(c2=O)C2(CCCC2)Cc2ccccc2-3)S1 (centres undefined)	·	31.5	36.5	2.2	14.8	·	·	·
O=C(NCC1CCCO1)c1cccc(S(=O)(=O)N2CCOCC2)c1 (centres undefined)	-0.1	9.7	15.2	3.9	9.1	·	·	·
O=C(Nc1cccc(Cl)c1)c1ccc(Cn2cc(Cl)cn2)cc1	16.2	59.9*	68.4*	49.8	73.3*	47.0*	16.9	76.0*
CC(=O)/C=C/c1ccc2ccccc2n1	-10.7	65.2*	70.6*	33.1	59.1*	65.1*	59.6*	81.8*
CC(Oc1ccccc1)C(=O)Nc1nnc(S(=O)(=O)N(C)c2ccccc2)s1 (centres undefined)	18.7	17.9	20.1	1.7	6.5	·	·	·
COc1ccc(NC(=O)c2cc(S(=O)(=O)N3CCCC3)ccc2C)cn1	·	5.9	12.5	8.9	9.5	·	·	·
O=c1[nH][nH]c(-c2ccccc2O)c1C(C[N+](=O)[O-])c1ccc(Br)cc1 (centres undefined)	2.0	51.8*	61.6*	32.8	53.4*	43.5*	-22.4	65.4*
SMILES	SKKanGAS inh	tim10-1 inh	tim23-1 inh	NLRP3 yeast inh	TIM10 inh	tim10-1 confirm	tim10 confirm	tim23-1 confirm
Cc1noc(C)c1COc1ccc(C(=O)N2CCN(c3ccccn3)CC2)cc1	0.2	-8.3	4.6	10.9	-2.5	·	·	·
COc1cc(C(=O)N/N=C/c2coc3ccc(Cl)cc3c2=O)ccc1O	-9.8	52.0*	80.8*	11.7	34.7	7.9	·	48.6*
C=C(CC)C(=O)c1ccc(OCC(=O)O)c(Cl)c1Cl	18.4	64.8*	67.8*	11.7	54.2*	54.8*	56.9*	88.8*
N#Cc1cc(-c2ccccc2)[nH]c1-c1nccc2ccccc12	41.0	41.6*	50.8*	12.4	23.0	18.0	·	44.4*
CCOC(=O)C(Cc1ccccc1)NC(=O)CCc1nnc2ccc(N3CCCC3)nn12 (centres undefined)	-3.8	21.5	1.8	16.4	12.7	·	·	·
Cc1ccc(-c2onc3ccc(C(=O)/C=C/N(C)C)cc23)cc1	15.8	35.7	26.6	2.2	22.3	·	·	·
Cc1ccc(-c2nn(C(C)(C)C)c3ncnc(NS(=O)(=O)c4ccc([N+](=O)[O-])cc4)c23)cc1	-8.4	37.0	40.9	23.9	32.4	·	·	·
Oc1ccc(Cl)cc1/C=N/c1nccs1	-5.3	44.9*	54.9*	16.1	30.0	43.8*	·	29.8
O=S(=O)(NCCc1ccc(F)cc1)c1ccc(F)cc1Br	·	6.0	41.8	·	-11.1	·	·	·
CN1/C(=C/C2CC(=O)N(c3ccc([N+](=O)[O-])cc3)C2=O)C(C)(C)c2ccccc21 (centres undefined)	6.1	66.3*	51.1*	-0.4	51.4*	61.7*	41.9*	66.0*
CC1=C(C)/C(=N\OC(=O)/C=C/c2ccccc2)C=CC1=O	3.1	27.1	21.0	4.8	6.1	·	·	·
CN(C)c1nc(N/N=C/c2ccccc2O)nc(Nc2ccc(F)cc2)n1	93.1*	47.3*	58.6*	11.7	18.8	37.5*	·	67.0*
Cc1ccc(S(=O)(=O)NCC(=O)N(CC(=O)NCC2CCCO2)Cc2ccccc2Cl)cc1 (centres undefined)	1.6	3.1	6.1	1.9	-5.9	·	·	·
COc1cc(/C=C(/C#N)C(=O)NCc2ccccc2)cc(OC)c1OC	-6.5	55.0*	62.6*	14.6	34.0	49.1*	·	60.5*
CN(C)c1ccc(C(=O)/C=C/c2ccc(Br)cc2)cc1	-7.8	26.0	29.3	31.5	14.1	·	·	·
